In the library only some 19% were active in any assay of this set; here they are far more common.
HepG2 viability: qHTS for Inhibitors of TGF-b: Cytotox Counterscreen. actives 0.76% (n = 410,000). AID 588856, 2011. Potency, µM (doses to about 46.1 µM), actives largely listed as cytotoxic. HepG2 CAGA-GFP viability, ATP luminescence, 18 h
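CellTiter-Glo luminescence gave cytotoxicity after 18 hours at 37 degrees C. The cells were HepG2 CAGA-GFP in 1% FBS DMEM, stimulated with 500 pg/mL TGF-beta after compound addition. %Activity was normalised to no-cell wells (complete cell-killing) and DMSO (no toxicity), and curves were fitted and classified.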
S-ASM inh: Inhibitors of Secretory Acid Sphingomyelinase (S-ASM): qHTS | placental ASM, HMU-PC fluorogenic substrate, 60 min | actives 0.006% (n = 340,000) | Potency, µM (series often up to 57.5 µM), most hits filed as inhibitors | Sphingomyelin phosphodiesterase (Homo sapiens), P17405
Target sequence (P17405 47-631 limits assumed): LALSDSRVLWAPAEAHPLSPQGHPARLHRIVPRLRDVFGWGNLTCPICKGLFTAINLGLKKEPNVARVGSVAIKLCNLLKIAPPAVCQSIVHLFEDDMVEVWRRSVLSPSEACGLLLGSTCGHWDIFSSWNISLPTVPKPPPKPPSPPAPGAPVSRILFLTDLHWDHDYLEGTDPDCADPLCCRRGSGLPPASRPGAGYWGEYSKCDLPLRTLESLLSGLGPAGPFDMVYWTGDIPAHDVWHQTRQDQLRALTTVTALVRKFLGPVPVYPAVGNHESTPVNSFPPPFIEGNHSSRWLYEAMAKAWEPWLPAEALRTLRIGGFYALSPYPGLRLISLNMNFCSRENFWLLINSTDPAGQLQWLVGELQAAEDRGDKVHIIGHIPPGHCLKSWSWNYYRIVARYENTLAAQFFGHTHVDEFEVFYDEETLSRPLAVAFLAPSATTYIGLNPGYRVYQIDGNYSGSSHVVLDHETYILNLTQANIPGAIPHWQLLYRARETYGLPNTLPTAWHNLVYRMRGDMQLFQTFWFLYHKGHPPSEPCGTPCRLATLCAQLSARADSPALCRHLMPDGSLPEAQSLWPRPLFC
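qHTS format. ASM enzyme prepared from human placenta hydrolyses the fluorogenic substrate HMU-PC0 (9 uM final) over 60 min at 37 °C after a 10 min compound preincubation.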
IL1B secr inh: qHTS for Inhibitors of Inflammasome Signaling: IL-1-beta AlphaLISA Primary Screen. THP-1 LPS/ATP IL-1B secretion, AlphaLISA, 16 h; hits give low values. activity change, % at 57.5 µM. actives 4.7% (n = 360,000). AID 743279, 2014; in the data active means activity change below about -50%; inconclusive means mostly about -30% to -49%
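Secreted IL-1B measured by AlphaLISA bead assay after 16 h compound exposure of THP-1 cells; compounds (final up to 57.5 uM) added 1 h before LPS (250 ng/mL) and ATP (1.25 mM) stimulation; lower signal means less secretion.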
DT40 TDP1 CPT: qHTS for Inhibitors of human tyrosyl-DNA phosphodiesterase 1 (TDP1): qHTS in cells in presence of CPT. chicken DT40 Tdp1-/-;hTDP1 cells + 20 nM CPT, ATP luminescence, 48 h. Potency, µM (highest dose often 46.2 µM), usual class: inhibitors. actives 12% (n = 420,000). AID 686979, 2013; further: nearly all actives have a fitted effect of over 55% in size
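Chicken DT40 Tdp1-/- cells stably complemented with human TDP1 were seeded at 400 cells/well in medium containing 20 nM camptothecin, exposed to pin-transferred compounds, and grown at 37 °C for at least 48 hr. Viability was read as ATP luminescence.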
TGFb inhibitor: qHTS for Inhibitors of TGF-b; HepG2 CAGA-GFP TGF-b/SMAD3 reporter, GFP fluorescence, 18 h; TGF-beta stimulated, 500 pg/mL final; Potency, µM (top dose mostly 46.1 µM), usual class: inhibitors; actives 1.2% (n = 410,000); further: nearly all actives have a fitted effect of over 65% in size
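HEPG2 CAGA-GFP cells (1000/well, DMEM with 1% FBS) were pre-incubated 2 h at 37 degrees C, given compound by pin tool, then stimulated with TGF-beta at 500 pg/mL final for 18 h before per-cell GFP fluorescence imaging.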
DT40 TDP1 no CPT: qHTS for Inhibitors of human tyrosyl-DNA phosphodiesterase 1 (TDP1): qHTS in cells in absence of CPT | Potency, µM (series often up to 46.2 µM), usual class: inhibitors | DT40 Tdp1-/- hTDP1 cells, no CPT, ATP luminescence, 48 h | actives 15% (n = 420,000) | AID 686978, 2013; further: nearly all actives have a fitted effect of over 55% in size
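A cellular qHTS used chicken DT40 cells lacking endogenous Tdp1 but carrying stably transfected human TDP1. Compounds were applied without camptothecin, and cell growth kinetics were judged by ATP-dependent luminescence after ≥48 hr.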
A number is an active result; n = inactive; u = inconclusive; x = no result shown. Unless noted, the call rests on the fitted dose curve; in most records, active means well fitted curve in the direction sought with a large enough effect; inconclusive means small, poorly fitted or top-dose-only effect, or another doubt; inactive means no such curve, though single readings can be large; an effect the other way counts as inactive or inconclusive.

SMILES	HepG2 viability	S-ASM inh	IL1B secr inh	DT40 TDP1 CPT	TGFb inhibitor	DT40 TDP1 no CPT
COc1ccc(C(=O)N2CCC(C(=O)c3c(C)cc(C)cc3C)CC2)cc1	n	n	n	u	n	23µM
CCC(CC)C(=O)NCc1ccc(Cl)cc1	n	n	n	u	n	n
NC(=O)C(c1ccc(Cl)cc1)c1ccc(Sc2ccc(Cl)cc2)nn1 (configuration not stated)	n	n	u	u	u	16.4µM
O=C(NCc1ccccn1)C1(C(F)(F)F)C/C(=C\Cc2ccccc2)CCCO1 (configuration not stated)	n	x	x	x	n	x
O=S(=O)(NCC(c1ccco1)S(=O)(=O)c1ccccc1)c1cc(F)ccc1F (configuration not stated)	n	x	x	u	u	u
Cc1ccc(-c2nnc(SCC(=O)NC3CC3)o2)cc1	n	n	n	n	n	n
COc1cc(OC)cc(N(C(=O)C2COc3ccccc3O2)C(C(=O)NC2CCCCC2)c2ccc(O)cc2)c1 (configuration not stated)	n	n	-60.4	u	n	u
COc1cccc(CNS(=O)(=O)c2ccc3c(c2)C(C(C)C)C(=O)N3)c1 (configuration not stated)	n	x	x	u	n	13µM
CCOC(=O)[C@]12CCC=C1N(Cc1ccc(Cl)cc1Cl)C(=O)[C@H](CC(=O)NCc1ccc(OC)c(OC)c1)C2	x	x	n	16µM	x	u
O=C(N/N=C/c1ccccc1)c1[nH]c2ccc(Br)cc2c1-c1ccccc1	n	n	n	1.2µM	u	1.2µM
COC(=O)[C@@]12CCCCN1[C@H](c1ccc(SC3CCCCC3)cc1)[C@H]1C(=O)N(C)C(=O)[C@H]12	n	n	n	u	u	16µM
Cc1ccc(S(=O)(=O)N(C)c2ccc(C(=O)NCC(c3ccco3)N3CCCC3)cc2)cc1 (configuration not stated)	n	x	n	u	n	16µM
CC[N+](CC)(CC=C(C)C)CC(=O)OC	n	n	n	n	n	n
COc1ccc(NC(=O)CC2C(=O)N(c3ccc(Cl)cc3)C(=S)N2CCc2ccncc2)cc1 (configuration not stated)	n	n	n	u	u	u
OC[C@@H]1CN(Cc2ccc(-c3ccccc3)cc2)C[C@H](n2cnc3c(NCc4ccc(F)cc4)ncnc32)O1	n	x	n	4.1µM	u	3.7µM
CN1C(=O)Cc2cc(S(=O)(=O)NCc3ccc(Cl)cc3)ccc21	n	x	x	u	n	u
O=S(=O)(NCCNCC=Cc1ccc(Br)cc1)c1cccc2cnccc12	n	x	x	10µM	u	14.1µM
Cc1cccc(N2C(=O)CC(SC(=Nc3ccccc3)Nc3ccccc3)C2=O)c1 (configuration not stated)	n	u	n	u	n	u
CCOc1cccc(/C=N/NC(=O)c2ccc3c(c2)OCCO3)c1O	n	n	n	2.6µM	u	4.1µM
CN1C(=O)Cc2cc(S(=O)(=O)NCc3ccccc3Cl)ccc21	n	x	x	u	n	u
CSc1ccc(C2(O)Cc3cccc[n+]3C2c2ccccc2)cc1 (configuration not stated)	n	n	n	n	n	n
O=C(NC1CCCCCCC1)c1cc(-c2ccccn2)nc2ccccc12	n	n	n	u	n	18µM
Cn1c(CSCc2ccc(Cl)cc2Cl)n[nH]c1=S	n	n	n	u	n	u
O=C(Nc1nc2c(F)cccc2s1)c1ccc2c(c1)OCCO2	n	x	x	u	n	u
COc1ccc(CCNC(=O)C2(c3cccs3)CCOCC2)cc1OC	n	x	x	n	n	n
SMILES	HepG2 viability	S-ASM inh	IL1B secr inh	DT40 TDP1 CPT	TGFb inhibitor	DT40 TDP1 no CPT
CCn1nc(-c2ccccc2)c(-c2ccccc2)c(C(=O)Nc2ccccc2C(N)=O)c1=O	n	x	x	u	n	u
CC(C)=NNc1cnnc2ccc([N+](=O)[O-])cc12	n	x	n	13µM	u	13µM
Cc1ccc(S(=O)(=O)Nc2cccc(C(=O)NCC(c3ccco3)N(C)C)c2)cc1F (configuration not stated)	n	n	n	u	n	20.6µM
Clc1ccc(Cn2ncc3c(N4CCCCC4)ncnc32)cc1	n	n	n	16.4µM	n	20.6µM
Cc1ccc(-c2nnc(SC(C)C(=O)NCC3CCCO3)nc2-c2ccc(C)cc2)cc1 (configuration not stated)	n	n	u	u	n	u
COC(=O)N1CCCCC1c1cc(C(=O)NCc2ccccc2)no1 (configuration not stated)	n	x	n	n	n	n
CN(Cc1ccco1)c1ncnc2ccc(-c3ccccc3Cl)cc12	n	n	x	20.6µM	n	u
Cc1ccc(NCC(=O)N/N=C\C(Br)=C\c2ccccc2)cc1	n	n	-98	3.3µM	u	5.8µM
COc1cccc(Cn2c(=O)c(C)nc3cnc(Nc4ccccc4)nc32)c1	x	x	x	n	x	u
C[C@H]1CN([C@@H](C)CO)S(=O)(=O)c2ccc(Br)cc2O[C@H]1CN(C)C(=O)c1cccc(F)c1	n	x	n	n	u	n
Cc1sc(NC(=O)c2cccc(N3C(=O)CCC3=O)c2)nc1-c1ccccc1	n	n	-57	n	n	u
Cc1onc(-c2ccccc2Cl)c1C(=O)N1CC(C)CC(C)C1 (configuration not stated)	n	n	n	14.6µM	n	10.3µM
COc1ccc(C)cc1NC(=O)CCCN1C(=O)C(c2ccccc2)Oc2cccnc21 (configuration not stated)	n	n	n	u	n	u
CCOc1ccccc1NC(=O)c1ccccc1-c1ccccc1	n	n	n	u	n	23µM
CCOc1ccc(C(=O)Nc2ccc3nc(SCc4ccccc4)sc3c2)cc1	n	x	x	12µM	u	8.2µM
CCOc1ccccc1Nc1ncnc2ccc(Br)cc12	n	n	n	u	n	u
Cc1ccc(S(=O)(=O)NCc2ccccc2)cc1C(=O)N1CCCCC1	n	n	n	n	n	n
O=C(NCC1CCCN(C(=O)c2cccnc2)C1)c1ccc(-c2ccccc2)cc1 (configuration not stated)	n	n	n	u	n	23µM
